Measured values: PubChem BioAssay AID504847 (National Center for Advancing Translational Sciences (NCATS), 2011)
The campaign covered roughly 400,000 compounds. About 3,700 (0.93%) were called active. Roughly 3% stayed inconclusive and do not appear here. This excerpt belongs to a sample that is enriched for actives. A number with no mark means an inactive call. The call rests on the fitted dose curve; in most records, active means well fitted inhibition curve with a large enough effect; inconclusive means small, poorly fitted or top-dose-only effect, or another doubt; inactive means no such curve, though single readings can be large or run the other way.

The compounds below were run against Vitamin D3 receptor (Homo sapiens) (UniProt P11473) (assay: Inhibitors of the vitamin D receptor (VDR): qHTS). Settings: VDR-SRC2-3 peptide fluorescence polarization, 2 h; max response, negative = inhibition: hits give low values.
Sequence of Vitamin D3 receptor (Homo sapiens) (P11473 whole entry, looked up): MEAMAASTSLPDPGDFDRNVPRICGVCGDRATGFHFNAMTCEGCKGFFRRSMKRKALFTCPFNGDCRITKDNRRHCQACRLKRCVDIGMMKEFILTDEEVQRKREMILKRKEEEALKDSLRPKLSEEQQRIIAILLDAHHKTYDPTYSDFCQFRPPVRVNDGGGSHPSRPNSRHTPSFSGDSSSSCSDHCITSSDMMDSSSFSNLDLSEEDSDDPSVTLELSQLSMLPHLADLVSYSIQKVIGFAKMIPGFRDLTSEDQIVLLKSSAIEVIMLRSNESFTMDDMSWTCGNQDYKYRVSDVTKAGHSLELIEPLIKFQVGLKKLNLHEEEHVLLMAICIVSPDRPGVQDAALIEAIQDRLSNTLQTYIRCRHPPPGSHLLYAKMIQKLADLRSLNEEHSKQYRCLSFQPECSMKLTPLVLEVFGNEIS
In short: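 Fluorescence polarization assay measuring small-molecule disruption of VDR binding to the coregulator peptide SRC2-3. Compounds were pin-transferred (23 nl) into the reagent mix and incubated 2 h at room temperature before reading.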
On the % scale 0 is the no-effect control and ±100 the full control effect; potency means the concentration at half of the fitted maximal effect.

Row | Structure (SMILES) | max response, negative = inhibition [%] | Potency
1 | COc1cccc(N2CCN(S(=O)(=O)c3ccc4c(c3)CCCN4C(C)=O)CC2)c1 | 4.58 | –
2 | Cc1cccc2nc(-c3ccc(Cl)s3)c(Nc3ccc4c(c3)OCCO4)n12 | -14.5 | –
3 | COc1ccc(OC)c(-c2noc(N3CCN(c4cc(Cl)ccc4C)CC3)n2)c1 | 13.2 | –
4 | O=C(CSc1nnc(-c2ccccc2F)o1)Nc1cccc(C(F)(F)F)c1 | -10.5 | –
5 | O=C(NCC1CC1)C1(C(F)(F)F)C/C(=C\CCO)CCCO1 (configuration not stated) | -6.83 | –
6 | CCOC(=O)c1ccc(NC(=O)c2c(NCc3cccs3)sc3c2CCCC3)cc1 | -5.89 | –
7 | CCOC(=O)c1cc2c(=O)n3ccccc3nc2n(CCCOC)c1=NC(=O)C(C)(C)Oc1ccc(Cl)cc1 | -19.6 | –
8 | Cc1cccc(NC(=O)C2CCCN2S(=O)(=O)c2cccc3nsnc23)c1C (configuration not stated) | -10.9 | –
9 | CC1CCCN(C(=O)c2cc(-c3ccco3)nc3ccccc23)C1 (configuration not stated) | – | 35.5 µM (active)
10 | O=c1cc2nc(-c3ccccc3)nc(SCCOc3ccc(Cl)cc3)n2[nH]1 | 11.1 | –
11 | COc1cccc(C(=O)NCCS(=O)(=O)NCC2CCCO2)c1 (configuration not stated) | -19.7 | –
12 | CC(C)(C)c1ccc(C(=O)Nc2ccc3c(c2)CCCN3C(=O)c2cccs2)cc1 | -1.02 | –
13 | CC(C)c1ccc2oc(-c3cc(NC(=O)c4cccs4)ccc3Cl)nc2c1 | 15 | –
14 | COc1cc(C(=O)N(Cc2ccc(C(C)C)cc2)C2CCS(=O)(=O)C2)cc(OC)c1OC (configuration not stated) | -4.09 | –
15 | O=C(c1ccc2c(=O)n(Cc3ccco3)c(=S)[nH]c2c1)N1CCCC1 | -15.6 | –
16 | Cc1ccc2ccc3c(c2n1)NS(=O)(=O)c1ccccc1-3 | -4.3 | –
17 | Cc1cc(C(=O)COC(=O)CCCN2C(=O)c3ccccc3C2=O)c(C)n1C | 11.4 | –
18 | COc1ccc(/C=C/C(=O)c2cc(Br)ccc(=O)c2O)cc1 | – | 50.1 µM (active)
19 | O=C(c1ccco1)N1CCC2(CC1)CN(c1ncccn1)C2 | -6.75 | –
20 | CCS(=O)(=O)c1ncc(N(Cc2ccc(F)cc2)Cc2ccco2)c(C(=O)Nc2cc(C)ccc2C)n1 | -5.22 | –
21 | COc1ccccc1NC(=O)[C@H](COCc1ccccc1)NC(=O)OC(C)(C)C | 6.86 | –
22 | COc1ccc(N(C(=O)c2cccnc2)S(=O)(=O)c2ccc(OC)c(OC)c2)cc1 | 2.95 | –
23 | C=C1C(=O)C23C(O)C1CCC2[C@]12COC3(O)C(O)C1C(C)(C)CC[C@H]2O (some centres not stated) | – | 14.1 µM (active)
24 | C[C@@H]1O[C@@H](OC[C@H]2O[C@@H](Oc3c(-c4cccc(O)c4O)oc4cc(O)cc(O)c4c3=O)[C@H](O)[C@@H](O)[C@@H]2O)[C@H](O)[C@H](O)[C@H]1O | 2.29 | –
25 | Nc1ncnc2c1c(I)cn2[C@@H]1C[C@H](N)[C@@H](O)[C@H]1O | -8.19 | –
26 | CCOC(=O)c1cc2c(=O)n3ccccc3nc2n(CC2CCCO2)c1=NC(=O)c1ccc(C(C)(C)C)cc1 (configuration not stated) | -4.97 | –

Row | Structure (SMILES) | max response, negative = inhibition [%] | Potency
27 | O=c1ccc2c(-c3ccccc3S(=O)(=O)O)c3ccc(O)c(O)c3oc-2c1O | – | 35.5 µM (active)
28 | COc1ccc(CC(=O)NCC(=O)N/N=C/c2cc(Br)ccc2OC)cc1 | 13.7 | –
29 | O=C(NCc1ccccc1)c1ccc2c(c1)nc1n2CCCCC1 | 12.2 | –
30 | Cc1nn2c(=O)cc(COC(=O)c3cccc(NC(=O)COc4ccccc4Cl)c3)nc2s1 | 9.23 | –
31 | CC1CCN(c2nc3ccc(C(=O)N4CCN(c5ccccc5)CC4)cc3s2)CC1 | 19.1 | –
32 | COc1ccc(Br)cc1/C=N/Nc1ccc(S(=O)(=O)Nc2ccccc2C(=O)O)cc1[N+](=O)[O-] | – | 79.4 µM (active)
33 | CCOc1ccc(C(=O)CCC(=O)Nc2ccncc2)cc1 | -4.74 | –
34 | N#CC1=C(N)Oc2n[nH]c(CSc3ccccc3)c2C12C(=O)Nc1ccccc12 (configuration not stated) | 12 | –
35 | O=C(Oc1ccccc1C(=S)N1CCCCC1)c1cc([N+](=O)[O-])cc([N+](=O)[O-])c1 | – | 89.1 µM (active)
36 | CCC(=O)N1CCc2cc(S(=O)(=O)NC(C(=O)NCCc3ccc(C)cc3)C(C)C)ccc21 (configuration not stated) | -2.72 | –
37 | O=C(Cn1nc(CNc2ccc(Cl)cc2)[n+]2c1CCCCC2)c1ccc(Cl)cc1 | – | 79.4 µM (active)
38 | O=C(Nc1ccccc1Cl)N1CCC(CN2CCCC2)CC1 | 6.62 | –
39 | NC(=O)CSc1oc(-c2cccs2)nc1S(=O)(=O)c1ccccc1 | 2.03 | –
40 | COc1cc(Nc2nc(-c3ccc(OC)c(OC)c3)nc3ccccc23)cc(OC)c1 | 19 | –
41 | O=Cc1cn(-c2ccccc2)nc1-c1ccccn1 | 0.792 | –
42 | Cc1cccc(N2CCN(C(=O)c3oc(=O)c4ccccc4c3-c3ccccc3)CC2)c1C | -3.42 | –
43 | CCN(CC)CCNc1ncnc2c1cnn2-c1cc(Cl)ccc1C | 11.7 | –
44 | Cc1csc(NC(=O)c2ccc(-c3ccc(Cl)cc3Cl)o2)n1 | -1.72 | –
45 | COc1ccc(CCNC(=O)c2cc3cccc4c3n2CC(C)S4)c(OC)c1OC (configuration not stated) | 4.11 | –
46 | Cn1cc(-c2nc3cnc(N4CCNCC4)nc3n(CCC#N)c2=O)c2ccccc21 | -5.94 | –
47 | COc1cc(C(=S)NCc2ccccc2)cc(Br)c1O | – | 50.1 µM (active)
48 | Cc1ccc(-c2cc(C(=O)NC3CCN(Cc4ccccc4)CC3)c3ccccc3n2)cc1 | -7.79 | –
49 | Clc1cccc(-c2nc3nc4ccccc4nc3n2Cc2ccco2)c1 | 4.83 | –
50 | CC(C)Oc1ccc(CC(=O)NNC(=S)Nc2ccc(Br)cc2)cc1 | – | 70.8 µM (active)
51 | Cc1ccc(OC(=O)CCC(=O)Nc2ccc(Br)cc2)cc1 | 4.03 | –
52 | Cc1ccc(Cl)cc1-n1ncc2c(N3CCC(C(N)=O)CC3)ncnc21 | -9.07 | –
